Only some compounds are listed: those with a hit (about 12% of all), similar ones and a draw of the others.
Pf growth 48h = P. falciparum growth inhibition at 48 hours (one generation). AID 504832. Potency, µM (highest dose often 28.7 µM), actives largely listed as inhibitors. 310,000 tested, 5.9% active. P. falciparum luciferase growth in erythrocytes, 48 h
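Read-out is firefly luciferase luminescence from an integrated reporter in P. falciparum, so falling signal marks reduced parasite growth. Infected erythrocytes were at 2% hematocrit and 0.1% parasitemia (final) in Albumax-supplemented RPMI 1640.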
AmpC inh detg = blocks E. coli AmpC beta-lactamase in detergent assay. 370,000 tested, 0.041% active. AmpC hydrolysis of nitrocefin, absorbance 480 nm, 0.01% Triton. P00811. Potency, µM (highest dose often 114 µM), hits mostly inhibitors. AID 485294; further: nearly all actives have a fitted effect of over 25% in size
Target sequence (P00811 whole entry, looked up): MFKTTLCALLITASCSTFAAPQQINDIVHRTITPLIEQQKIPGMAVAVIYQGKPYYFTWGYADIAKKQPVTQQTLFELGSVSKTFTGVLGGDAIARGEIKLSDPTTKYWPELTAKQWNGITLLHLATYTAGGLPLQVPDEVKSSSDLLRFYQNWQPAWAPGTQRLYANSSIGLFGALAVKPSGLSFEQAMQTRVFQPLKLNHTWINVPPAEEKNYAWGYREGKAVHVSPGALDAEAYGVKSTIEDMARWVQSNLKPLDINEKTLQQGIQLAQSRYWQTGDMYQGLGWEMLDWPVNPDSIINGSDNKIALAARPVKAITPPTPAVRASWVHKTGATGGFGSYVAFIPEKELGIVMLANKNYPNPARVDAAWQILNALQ
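20 mM phosphate pH 7.0 + 0.01% (detergent screen) or 0.0001% Triton X-100; 5.3 nM AmpC reagent; cpd preinc 15 min RT; nitrocefin (800 uM stock) to start; A480 q20 s × 4 min; Activity was normalised to no-enzyme and no-compound control wells.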
Sm TGR inh = S. mansoni TGR enzyme inhibition; Q962Y6; purified TGR, DTNB reduction, TNB absorbance 405 nm; Potency, µM (top dose mostly 114 µM), usual class: inhibitors; 360,000 tested, 3% active; AID 485364; further: nearly all actives have a fitted effect of over 60% in size
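TGR 20 nM + NADPH 100 uM (dispensed conc.), cpd preinc 15 min RT; start with NADPH (500 uM addition) then DTNB (15 mM addition). Kinetic TNB absorbance, 405 nm filter. Four-parameter Hill fit across titration.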
SARS PLP yeast = inhibitors of SARS-CoV papain-like protease in yeast | S. cerevisiae expressing SARS-CoV PLpro, growth rescue | 330,000 tested, 0.19% active | AID 485353 | Potency, µM (series often up to 32.9 µM), actives largely listed as activators; calls by dose curve; further: nearly all actives have a fitted effect of over 55% in size
AmpC inh no detg = blocks E. coli AmpC beta-lactamase in detergent-free assay; AID 485341; AmpC nitrocefin hydrolysis, absorbance 480 nm, 0.0001% Triton; 330,000 tested, 0.52% active; P00811; Potency, µM (highest dose often 57.1 µM), actives largely listed as inhibitors; further: nearly all actives have a fitted effect of over 20% in size
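AmpC (5.3 nM in the dispensed reagent) in 20 mM phosphate pH 7.0 with 0.01% (detergent screen) or 0.0001% Triton X-100 was preincubated with compounds for 15 min at room temperature. Nitrocefin was then added from an 800 uM solution, and hydrolysis was followed at 480 nm.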
Pf growth 96h = P. falciparum growth inhibition at 96 hour, primary screen for plastid delayed-death inhibitors | P. falciparum luciferase reporter growth, 96 h | Potency, µM (doses to about 28.7 µM), most hits filed as inhibitors | 320,000 tested, 6.9% active
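Compounds incubated with erythrocytes infected by luciferase-expressing P. falciparum (2% hematocrit, 0.05% parasitemia final) for 96 hours, 37 C in 5% CO2. Growth inhibition scored as decreased luciferase luminescence.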
Large screens that a line does not name were inactive. Unless noted, the call rests on the fitted dose curve; in most records, active means well fitted curve in the direction sought with a large enough effect; inconclusive means small, poorly fitted or top-dose-only effect, or another doubt; inactive means no such curve, though single readings can be large; an effect the other way counts as inactive or inconclusive.

COc1ccc(C2c3c(ncn(CCCO)c3=N)Oc3ccc4ccccc4c32)cc1OC (stereo not given)	Pf growth 48h 13.1µM, Pf growth 96h 1.65µM
Cc1cc2c(cc1NS(=O)(=O)c1cccc(C#N)c1)n(C)c(=O)c(=O)n2C	none (no result: Pf growth 48h, SARS PLP yeast, AmpC inh no detg, Pf growth 96h)
O=C(CSc1nnc(CN2CCCC2)n1-c1ccccc1)c1ccc2c(c1)OCO2	none (no result: Pf growth 48h, AmpC inh detg, Sm TGR inh, Pf growth 96h)
COCCN(C(=O)Cn1nnc2ccccc21)C(C(=O)NC1CCCCC1)c1ccc(OC)cc1OC (stereo not given)	Pf growth 48h inconclusive, AmpC inh detg inconclusive, Pf growth 96h inconclusive
Cc1ccc(NC2=C(Cl)C(=O)c3ccccc3C2=O)cc1	Sm TGR inh 3.5µM
O=C(NN1C(=O)/C(=C/C=C/c2ccccc2)SC1=S)c1ccncc1	none
CSc1ccc(C2c3[nH]c4ccccc4c3CCN2C(=O)c2cc(C)n(C)n2)cc1 (stereo not given)	Pf growth 48h inconclusive (no result: Sm TGR inh)
CN(C)CC(C(=O)c1ccccc1)c1ccccc1 (stereo not given)	Pf growth 48h inconclusive, AmpC inh detg inconclusive, Sm TGR inh 35.5µM (no result: Pf growth 96h)
Cc1cccc(C2c3[nH]c4ccccc4c3CCN2C(=O)c2cc(CC(C)C)[nH]c(=O)n2)n1 (stereo not given)	Pf growth 48h inconclusive, Pf growth 96h inconclusive
CCN(CC(O)CON=C1c2ccccc2-c2ccccc21)S(=O)(=O)c1ccc(C)cc1 (stereo not given)	Pf growth 48h inconclusive, Pf growth 96h 2.33µM
CCOc1cccc(N2C(=O)CC(N3CCN(c4nc5ccccc5s4)CC3)C2=O)c1 (stereo not given)	Pf growth 48h inconclusive, Sm TGR inh inconclusive, Pf growth 96h inconclusive
COc1ccc2nc(N3C(=O)CC(C(C)c4ccccc4)C3=O)sc2c1 (stereo not given)	Pf growth 96h 3.7µM
Cc1cc(Br)c(NC(=O)CN(C)CCOc2ccccc2)c(Br)c1	none
CN(C)c1ccc(/C=C2\SC(N3CCCCC3)=NC2=O)cc1	Pf growth 96h 4.1µM
Cc1cc[n+](Cc2ccc([N+](=O)[O-])cc2)cc1	Pf growth 48h inconclusive
Cc1[nH]c2ccccc2c1C(O)CN1CCC2(CC1)OCCO2 (stereo not given)	Sm TGR inh 16µM
c1ccc(CSc2nnc(-c3ccco3)n2Cc2ccco2)cc1	Pf growth 48h inconclusive, Sm TGR inh 45µM, Pf growth 96h inconclusive
Cc1nc2ncnn2c(C)c1C/C=C/c1ccccc1	Pf growth 48h inconclusive, AmpC inh detg inconclusive
Oc1ccccc1Nc1nc(NCc2ccccc2)c2ccccc2n1	Pf growth 48h 0.33µM
Cc1cc(/C=C2\C(=O)NC(=O)N(c3ccc(Cl)cc3)C2=O)c(C)n1-c1cccc(C(=O)O)c1	Sm TGR inh 7.1µM, Pf growth 96h inconclusive
c1coc(Cn2c(SCc3nc4ccccc4[nH]3)nnc2-c2cccs2)c1	Pf growth 96h 10µM
Cc1[nH]c2ccccc2c1/C=N/NC(=O)c1cccc(F)c1	Pf growth 96h inconclusive
Cc1ccc(S(=O)(=O)NCCc2cn3ccsc3n2)cc1	none (no result: Pf growth 48h, SARS PLP yeast, AmpC inh no detg, Pf growth 96h)
NNC(=O)Cn1c(-c2ccccc2)cc(=O)n2ncnc12	none
O=C(NCCCN1CCOCC1)c1ccc(CSc2ccc(Cl)cc2)cc1	Pf growth 48h inconclusive, Pf growth 96h inconclusive
Cc1cc(C)cc(NC(=O)c2cnn(-c3ccccc3)c2C2CCNCC2)c1	Pf growth 48h inconclusive, Pf growth 96h inconclusive
N#CC1=C2SCCN2C(=O)C(C#N)C12CCCCC2 (stereo not given)	Pf growth 96h 2.08µM
O=C(NCCc1ccc(Cl)cc1)c1c2c(nc3ccccc13)C(=O)N(C1CCCCC1)C2	none (no result: Pf growth 48h, SARS PLP yeast, AmpC inh no detg, Pf growth 96h)
Cc1ccc(Cn2c(/C=C/c3ccco3)nc3ccccc32)cc1	Sm TGR inh 11µM, Pf growth 96h inconclusive
COC(=O)c1ccc2c(=O)n(CCc3ccc(S(N)(=O)=O)cc3)c(SCC(=O)C(C)(C)C)nc2c1	none (no result: Pf growth 48h, SARS PLP yeast, AmpC inh no detg, Pf growth 96h)
CC(=O)c1ccc(NC(=O)CN(c2c(C)cccc2C)S(C)(=O)=O)cc1	Pf growth 96h inconclusive
Cc1cc(/C=C2\C(=O)NC(=O)N(c3cccc(F)c3)C2=O)c(C)n1-c1cc(C(=O)O)cc(C(=O)O)c1	Sm TGR inh inconclusive
CC(C)NS(=O)(=O)c1ccc(CCC(=O)NCc2ccco2)cc1	Sm TGR inh 45µM
Cc1cc(C(=O)NNC2CC(=O)N(c3ccc4ccccc4c3)C2=O)c(C)o1 (stereo not given)	none
Cc1cc(Nc2ccccc2)nc2cc(O)ccc12	Pf growth 48h 0.329µM
Cc1ccc(NC(=O)c2ccc3ccccc3n2)cc1S(=O)(=O)N1CCOCC1	Pf growth 48h inconclusive, Pf growth 96h inconclusive
COc1ccccc1C1CCN(C(=O)c2ccc(C(C)(C)C)cc2)CC1	Pf growth 48h 12µM, Pf growth 96h 7.4µM
CCCC(C(=O)NC1CCCC1)N(Cc1ccc(OC)cc1)C(=O)c1snc(C(N)=O)c1N (stereo not given)	Pf growth 48h inconclusive
COc1ccccc1Nc1nnc(SCC(=O)N2CC(=O)Nc3ccccc32)s1	Pf growth 48h inconclusive, AmpC inh detg inconclusive, Pf growth 96h 7.38µM
Cc1ccc(NC(=O)c2cc(-c3ccco3)nc3ccccc23)cc1S(=O)(=O)N1CCOCC1	Sm TGR inh 44.7µM, Pf growth 96h inconclusive
CCNc1nc(Cl)nc(NNC(=O)C(C)Oc2ccccc2)n1 (stereo not given)	Pf growth 96h inconclusive
COc1ccc(Br)cc1CNc1ccc(O)cc1	Pf growth 48h inconclusive, AmpC inh detg inconclusive, Sm TGR inh 28µM, AmpC inh no detg 28µM (no result: Pf growth 96h)
COc1cc(CN2CCN(Cc3c[nH]c4ccccc34)CC2CCO)cc(OC)c1 (stereo not given)	Pf growth 96h 10µM
Fc1ccc(Cn2nnnc2C(c2ccc(Cl)cc2)N2CC=C(c3ccc(F)cc3)CC2)cc1 (stereo not given)	Pf growth 48h 12µM
O=C(Cc1ccccc1)NN1CCCCC1	none
NC(=O)CCCCC(=O)OCCCc1cccs1	AmpC inh detg inconclusive, Sm TGR inh inconclusive, Pf growth 96h 4.7µM
COc1ccc2[nH]c(C)c(C(=O)CN3CC(C)OC(C)C3)c2c1 (stereo not given)	Pf growth 96h inconclusive
CC1CCCC/C1=N\NC(=S)Nc1ccccc1 (stereo not given)	Pf growth 96h inconclusive

Screening data from PubChem BioAssay.
